# Experimental data taken from PubChem BioAssay AID2570 (National Center for Advancing Translational Sciences (NCATS), 2010).
# Inconclusive results are not listed. Calls of active or inactive are those of the source. The call rests on the fitted dose curve; in most records, active means well fitted curve in the direction sought with a large enough effect; inconclusive means small, poorly fitted or top-dose-only effect, or another doubt; inactive means no such curve, though single readings can be large or run the other way.
# Biological target: Vasopressin V1b receptor (Homo sapiens) (UniProt P47901)
# Assay: Counterscreen Concentration-Response Assay for Antagonists of the Neuropeptide S Receptor: Vasopressin Receptor Calcium Signal Transduction
# Conditions: CHO-AVPR1B, vasopressin-stimulated calcium fluorescence, FDSS
# Excerpt: NIH Chemical Genomics Center [NCGC] NIH Molecular Libraries Probe Production centers Network [MLPCN] MLPCN Grant: X01-DA026210-01 Assay Submitter (PI): Heilig, Markus Alexander NCGC Assay Overview: Neuropeptide S receptor (NPSR), previously known as GPR154, is a recently de-orphanized G protein coupled receptor. Its endogenous ligand is the 20 amino acids peptide Neuropeptide S (NPS). […] NPS and its receptor are found in various tissues. Specifically they are highly expressed in brain areas that have been implicated in modulation of arousal, stress and anxiety. […] This change in intracellular calcium can be detected using a calcium indicator dye on a calcium imaging plate reader system (FDSS). […]
# NCGC Assay Protocol Summary: A Chinese hamster ovary (CHO) cell line stably expressing human vasopressin receptor (AVPR1B) was maintained in F-12 Kaighn's media (Invitrogen, Carlsbad, CA, 21127) supplemented with 10 % FBS, 100 units/ml penicillin, 100 ug/ml streptomycin and 250 ug/ml geneticin at 37C, 5% CO2 in a humidified atmosphere. […] The assay was performed on a FDSS-7000 kinetic plate reader in 1536-well format. The maximums of kinetic fluorescence responses were converted into text files using the instrument's software data export utility. […] AC50 values were determined from concentration-response data modeled with the standard Hill equation. […]
# Chain of Vasopressin V1b receptor (Homo sapiens) (P47901 whole entry, looked up): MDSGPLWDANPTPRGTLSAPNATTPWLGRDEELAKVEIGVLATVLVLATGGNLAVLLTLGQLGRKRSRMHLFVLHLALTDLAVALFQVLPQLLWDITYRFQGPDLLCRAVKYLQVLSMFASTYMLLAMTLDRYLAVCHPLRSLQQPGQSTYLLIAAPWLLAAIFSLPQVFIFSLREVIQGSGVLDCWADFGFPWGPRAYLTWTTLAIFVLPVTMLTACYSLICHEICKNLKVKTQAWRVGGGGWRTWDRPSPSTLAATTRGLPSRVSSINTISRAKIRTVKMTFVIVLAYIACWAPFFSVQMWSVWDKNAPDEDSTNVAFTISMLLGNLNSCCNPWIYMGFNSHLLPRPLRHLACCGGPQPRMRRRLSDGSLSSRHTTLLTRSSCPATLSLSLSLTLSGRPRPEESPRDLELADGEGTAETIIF
smiles,measurement,value
Cc1c(P(=S)(c2ccccc2)c2ccccc2)[n+]2ccccc2n1C,max response,7.72% (inactive)
